Values joined by “and” are separate entries in the source; they are usually repeats but may differ in a detail not shown here. Equal values may be shown once. A number with no mark means an inactive call. Active and inactive are the calls of the source.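 How the source made its calls, unless noted: active means mean inhibition above 46.68%, the untreated control wells mean plus 3 SD; inactive means the rest.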
Columns and labels:
[1] = target: Nuclear receptor coactivator 3 (Homo sapiens) (UniProt Q9Y6Q9); assay: NCOA3 GAL4-fusion reporter inhibition – cell-based, luminescence, quadruplicate, confirmation (AID 588792;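 active means mean inhibition over 43.08%, the solvent-only control mean plus 3 SD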;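 further: 0% = DMSO treated cells and 100% = gossypol at 36 µM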); settings: HEK293 GAL4-SRC3 luciferase reporter, at 3.6 µM, active compounds read high
Sequence of Nuclear receptor coactivator 3 (Homo sapiens) (Q9Y6Q9 whole entry, looked up, the tested form may be a part): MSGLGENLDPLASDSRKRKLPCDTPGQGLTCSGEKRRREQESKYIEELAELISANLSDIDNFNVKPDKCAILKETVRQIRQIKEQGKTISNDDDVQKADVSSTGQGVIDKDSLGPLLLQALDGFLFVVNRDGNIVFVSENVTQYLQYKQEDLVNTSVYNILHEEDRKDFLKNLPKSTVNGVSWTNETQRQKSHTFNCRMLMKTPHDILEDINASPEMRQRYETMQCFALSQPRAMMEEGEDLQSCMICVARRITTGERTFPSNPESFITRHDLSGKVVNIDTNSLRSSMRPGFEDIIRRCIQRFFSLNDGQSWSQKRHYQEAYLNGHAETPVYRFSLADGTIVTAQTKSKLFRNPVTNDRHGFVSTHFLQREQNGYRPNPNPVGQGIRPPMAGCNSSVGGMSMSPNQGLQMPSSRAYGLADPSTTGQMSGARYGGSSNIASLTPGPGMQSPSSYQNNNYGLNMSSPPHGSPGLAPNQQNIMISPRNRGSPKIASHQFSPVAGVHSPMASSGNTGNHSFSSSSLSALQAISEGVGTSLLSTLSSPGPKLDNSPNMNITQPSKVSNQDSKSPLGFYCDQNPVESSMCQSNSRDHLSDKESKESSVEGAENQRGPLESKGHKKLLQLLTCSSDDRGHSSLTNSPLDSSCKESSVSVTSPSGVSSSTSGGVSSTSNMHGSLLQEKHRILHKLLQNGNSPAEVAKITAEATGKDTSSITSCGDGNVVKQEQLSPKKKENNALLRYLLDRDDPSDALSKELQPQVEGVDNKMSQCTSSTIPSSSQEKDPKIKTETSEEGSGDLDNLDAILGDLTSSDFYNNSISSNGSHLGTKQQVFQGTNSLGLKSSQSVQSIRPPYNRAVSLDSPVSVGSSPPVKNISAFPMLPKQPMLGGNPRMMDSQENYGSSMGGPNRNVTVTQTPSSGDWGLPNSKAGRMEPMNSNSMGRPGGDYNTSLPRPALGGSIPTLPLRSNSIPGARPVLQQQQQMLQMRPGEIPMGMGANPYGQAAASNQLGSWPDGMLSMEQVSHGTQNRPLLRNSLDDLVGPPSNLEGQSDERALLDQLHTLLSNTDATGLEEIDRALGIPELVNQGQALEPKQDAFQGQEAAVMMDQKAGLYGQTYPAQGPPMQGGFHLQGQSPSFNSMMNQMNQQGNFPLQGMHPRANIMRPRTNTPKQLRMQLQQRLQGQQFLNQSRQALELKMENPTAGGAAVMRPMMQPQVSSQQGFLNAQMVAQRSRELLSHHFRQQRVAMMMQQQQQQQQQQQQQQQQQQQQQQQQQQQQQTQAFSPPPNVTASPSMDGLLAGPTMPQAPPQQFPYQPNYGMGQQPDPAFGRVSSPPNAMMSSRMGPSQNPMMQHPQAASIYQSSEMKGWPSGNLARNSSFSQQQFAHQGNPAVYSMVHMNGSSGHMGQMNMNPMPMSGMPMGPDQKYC

[2] = test system: transactivating tegument protein VP16 (Human herpesvirus 1), Gal4-VP16 luciferase reporter; assay: repression of VP16-driven luciferase reporter – cell-based, luminescence, high throughput, counter-screen for SRC3 inhibitor project (AID 588794; in the data active means inhibition above about 30%); settings: mammalian cells, at 3.6 µM, active compounds read high
[3] = target: Nuclear receptor coactivator 1 (Homo sapiens) (UniProt Q15788); assay: NCOA1 GAL4-fusion reporter inhibition – cell-based, luminescence, quadruplicate, confirmation (AID 588820); settings: HEK293 GAL4-SRC1 luciferase reporter, at 3.6 µM, active compounds read high;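 further: 0% = DMSO wells and 100% = gossypol 36 µM treated wells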
Sequence of Nuclear receptor coactivator 1 (Homo sapiens) (Q15788 whole entry, looked up, the tested form may be a part): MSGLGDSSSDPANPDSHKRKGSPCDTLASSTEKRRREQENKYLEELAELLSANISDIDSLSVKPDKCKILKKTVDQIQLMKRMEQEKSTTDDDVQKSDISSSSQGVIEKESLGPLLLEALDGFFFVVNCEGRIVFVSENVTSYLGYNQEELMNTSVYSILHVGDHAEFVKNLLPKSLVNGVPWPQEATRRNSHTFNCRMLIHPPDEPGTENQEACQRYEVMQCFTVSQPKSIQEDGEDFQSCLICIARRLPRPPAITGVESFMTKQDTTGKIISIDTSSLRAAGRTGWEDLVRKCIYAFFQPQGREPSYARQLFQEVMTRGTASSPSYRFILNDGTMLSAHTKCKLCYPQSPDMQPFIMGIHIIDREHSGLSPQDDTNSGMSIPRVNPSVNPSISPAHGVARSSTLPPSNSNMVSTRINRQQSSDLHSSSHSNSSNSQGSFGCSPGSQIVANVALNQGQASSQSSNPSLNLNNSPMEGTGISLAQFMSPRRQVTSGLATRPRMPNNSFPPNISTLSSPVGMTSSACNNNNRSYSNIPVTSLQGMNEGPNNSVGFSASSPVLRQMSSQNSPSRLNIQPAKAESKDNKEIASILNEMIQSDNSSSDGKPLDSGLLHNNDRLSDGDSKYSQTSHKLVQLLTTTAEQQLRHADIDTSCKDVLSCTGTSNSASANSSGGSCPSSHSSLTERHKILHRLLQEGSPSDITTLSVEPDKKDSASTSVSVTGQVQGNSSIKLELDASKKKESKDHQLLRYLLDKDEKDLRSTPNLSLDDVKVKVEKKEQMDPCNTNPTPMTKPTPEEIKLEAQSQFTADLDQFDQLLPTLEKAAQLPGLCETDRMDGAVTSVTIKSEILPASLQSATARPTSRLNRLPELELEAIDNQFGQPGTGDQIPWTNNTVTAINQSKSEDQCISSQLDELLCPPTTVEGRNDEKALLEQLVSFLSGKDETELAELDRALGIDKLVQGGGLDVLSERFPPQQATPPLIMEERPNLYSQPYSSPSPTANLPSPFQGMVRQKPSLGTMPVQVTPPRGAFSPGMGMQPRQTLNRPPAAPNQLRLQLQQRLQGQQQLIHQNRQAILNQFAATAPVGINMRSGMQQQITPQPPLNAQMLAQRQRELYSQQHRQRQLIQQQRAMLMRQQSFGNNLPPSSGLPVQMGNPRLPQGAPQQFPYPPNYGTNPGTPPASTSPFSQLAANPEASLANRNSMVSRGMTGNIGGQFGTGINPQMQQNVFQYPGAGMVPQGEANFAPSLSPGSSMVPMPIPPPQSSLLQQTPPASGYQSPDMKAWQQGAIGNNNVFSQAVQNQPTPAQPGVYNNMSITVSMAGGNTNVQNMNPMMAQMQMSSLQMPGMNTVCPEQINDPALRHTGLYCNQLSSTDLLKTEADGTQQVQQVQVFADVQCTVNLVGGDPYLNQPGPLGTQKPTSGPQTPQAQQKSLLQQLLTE

[4] = repression of VP16-driven luciferase reporter – cell-based, luminescence, high throughput, counter-screen for SRC1 inhibitor project (AID 588824; in the data active means inhibition above about 25%); settings: cell-based VP16 transactivation luciferase luminescence; at 3.6 µM; active compounds read high
[5] = StAR promoter reporter inhibitors, counter-screen for LRH-1 inverse agonist project, cell-based, luminescence, high throughput (AID 651611; in the data active means inhibition above about 28%); settings: StAR promoter luciferase reporter counterscreen, at 3.6 µM, active compounds read high
[6] = target: Nuclear receptor subfamily 5 group A member 2 (Homo sapiens) (UniProt O00482); assay: NR5A2 activity suppression in reporter cells – cell-based, luminescence, confirmation (AID 651613; in the data active means inhibition above about 42%;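 further: HEK293T cells co-transfected with LRH-1 and StAR promoter luciferase reporter; 0% = vehicle wells and 100% = parental cells lacking receptor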); settings: cell-based LRH-1 luciferase reporter, inverse agonism; at 3.6 µM; active compounds read high
Sequence of Nuclear receptor subfamily 5 group A member 2 (Homo sapiens) (O00482 whole entry, looked up): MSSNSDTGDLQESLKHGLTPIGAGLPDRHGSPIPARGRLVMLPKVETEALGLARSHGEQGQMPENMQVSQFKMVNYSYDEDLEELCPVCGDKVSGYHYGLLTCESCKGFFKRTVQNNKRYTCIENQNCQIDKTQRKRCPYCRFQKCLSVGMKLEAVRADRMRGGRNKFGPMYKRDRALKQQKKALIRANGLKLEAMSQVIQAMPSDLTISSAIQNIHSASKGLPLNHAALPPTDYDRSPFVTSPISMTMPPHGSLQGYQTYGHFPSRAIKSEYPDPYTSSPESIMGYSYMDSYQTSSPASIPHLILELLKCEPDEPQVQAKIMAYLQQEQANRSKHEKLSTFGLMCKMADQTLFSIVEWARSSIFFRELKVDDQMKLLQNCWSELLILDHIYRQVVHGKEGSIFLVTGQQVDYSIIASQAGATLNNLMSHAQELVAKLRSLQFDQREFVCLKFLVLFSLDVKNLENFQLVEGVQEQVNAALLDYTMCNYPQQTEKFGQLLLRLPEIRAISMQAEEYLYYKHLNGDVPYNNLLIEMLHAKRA

[7] = target: Steroidogenic factor 1 (Homo sapiens) (UniProt Q13285); assay: inverse agonism at SF1 nuclear receptor – cell-based, luminescence, high throughput, counter-screen for LRH-1 inverse agonist project (AID 651614; in the data active means inhibition above about 44%;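 further: cells cotransfected with StAR promoter reporter and SF1 expression vector; 0% = vehicle on cells with receptor and 100% = vehicle on cells lacking receptor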); settings: cell-based SF1 luciferase reporter, at 3.6 µM, active compounds read high
Sequence of Steroidogenic factor 1 (Homo sapiens) (Q13285 whole entry, looked up, the tested form may be a part): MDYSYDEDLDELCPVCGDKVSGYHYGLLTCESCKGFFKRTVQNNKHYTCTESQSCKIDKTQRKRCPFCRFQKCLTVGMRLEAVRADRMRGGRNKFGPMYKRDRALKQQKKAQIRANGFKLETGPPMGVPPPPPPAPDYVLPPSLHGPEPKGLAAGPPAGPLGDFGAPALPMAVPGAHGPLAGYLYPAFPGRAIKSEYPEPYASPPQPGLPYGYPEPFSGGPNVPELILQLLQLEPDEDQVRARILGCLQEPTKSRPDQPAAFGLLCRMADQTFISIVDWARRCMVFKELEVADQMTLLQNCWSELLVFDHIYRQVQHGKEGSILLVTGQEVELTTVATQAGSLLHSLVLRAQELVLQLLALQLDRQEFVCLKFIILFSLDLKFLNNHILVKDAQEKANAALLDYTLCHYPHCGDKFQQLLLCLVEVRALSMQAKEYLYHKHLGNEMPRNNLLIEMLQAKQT

[8] = compounds suppressing VP16-driven luciferase signal – cell-based, luminescence, high throughput, counter-screen for LRH-1 inverse agonist project (AID 651615; in the data active means inhibition above about 33%); settings: Gal4-VP16 luciferase reporter cells, at 3.6 µM, active compounds read high
[9] = test system: transactivating tegument protein VP16 (Human herpesvirus 1); assay: compounds suppressing VP16-driven luciferase signal – cell-based, luminescence, single concentration, counter-screen for SRC2 inhibitor project (AID 652007; in the data active means inhibition above about 36%); settings: cell-based VP16 transactivation luciferase reporter, at 8.9 µM, active compounds read high
[10] = target: Nuclear receptor coactivator 2 (Homo sapiens) (UniProt Q15596); assay: inhibition of GAL4-SRC2 driven luciferase expression – cell-based, luminescence, HEK293, triplicate, confirmation (AID 652008;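 active means mean inhibition above 46.5%, the solvent-only control mean plus 3 SD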;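 further: 0% = DMSO-treated cells and 100% = Gossypol at 36 µM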); settings: HEK293 GAL4-SRC2 luciferase reporter, at 8.9 µM, active compounds read high

Cc1ccc(-c2cc(-c3ccccc3)cc(-c3ccccc3)[n+]2-c2ccccc2)cc1
inhibition [1]: 86.4% (active) | inhibition [2]: 89.9% (active) | inhibition [3]: 67.6% (active) | inhibition [4]: 85.6% (active) | inhibition [5]: 83.6% (active) | inhibition [6]: 110% (active) | inhibition [7]: 91.4% (active) | inhibition [8]: 95.2% (active) | inhibition [9]: 70% (active) | inhibition [10]: 61.8% (active)

C=C1C(=O)O[C@@H]2C[C@@H](C)[C@@H]3C=CC(=O)[C@@]3(C)[C@@H](OC(=O)CC(=O)O[C@H]3[C@@H]4C(=C)C(=O)O[C@@H]4C[C@@H](C)[C@@H]4C=CC(=O)[C@]43C)[C@H]12
inhibition [1]: 97.5% (active) | inhibition [2]: 96% (active) | inhibition [3]: 91.3% (active) | inhibition [4]: 95.7% (active) | inhibition [5]: 94.5% (active) | inhibition [6]: 106% (active) | inhibition [7]: 97.1% (active) | inhibition [8]: 94.5% (active) | inhibition [9]: 96% (active) | inhibition [10]: 99% (active)

CC12CCC3C(CCC4(O)CC(O)CCC34C=O)C1(O)CCC2C1=CC(=O)OC1 (stereo unspecified)
inhibition [1]: 90% (active) | inhibition [2]: 67.4% (active) | inhibition [3]: 14.4% | inhibition [4]: 67.5% (active) | inhibition [6]: 109% (active) | inhibition [7]: 96.2% (active)

NC(=O)c1cn(C2OC(CO)C(O)C2O)c2ncnc(N)c12 (stereo unspecified)
inhibition [1]: 96.2% (active) and 97.7% (active) | inhibition [2]: 97.7% (active) and 97.3% (active) | inhibition [3]: 90% (active) and 90.1% (active) | inhibition [4]: 97.9% (active) and 96% (active) | inhibition [5]: 94.2% (active) and 95% (active) | inhibition [6]: 109% (active) and 110% (active) | inhibition [7]: 96.8% (active) and 98% (active) | inhibition [8]: 95.5% (active) and 97.3% (active) | inhibition [9]: 65% (active) and 66.1% (active) | inhibition [10]: 67.3% (active) and 73.3% (active)

Reference: PubChem BioAssay
